# From PubChem BioAssay AID1645882 (National Center for Advancing Translational Sciences (NCATS), 2021)
# “And” between values parts separate entries of the source, which are not always exact repeats. Equal entries are not always repeated. The whole screen tested about 16,000 compounds, of which about 120 (0.75%) were called active. Another 4% or so got no clear call; they are omitted. Calls follow the shape of the dose curve; as a rule, active = well fitted inhibition curve with a large enough effect; inconclusive = small, poorly fitted or top-dose-only effect; inactive = no such curve, though single readings can be large or run the other way. The sample as a whole holds a higher share of actives than the screen did. Some structures have more than one record in an assay (separate samples or runs), and their calls can disagree.
# Molecular target: Rap guanine nucleotide exchange factor 3 (Homo sapiens) (UniProt O95398)
# Assay: Validation qHTS for antagonist of cAMP-regulated guanine nucleotide exchange factor 3 (EPAC1); also: nearly all actives have a fitted effect of over 75% in size
# Details: EPAC1 Rap1B-BODIPY-GDP exchange, fluorescence; series mostly up to 150 µM; activity change, negative = inhibition: at the top concentration
# Source text: Assay Provider (PI): Xiaodong Cheng Ph.D.
# The University of Texas Medical Branch, […], TX
# In multi-cellular eukaryotic organisms, the effects of cAMP are transduced by two ubiquitously-expressed intracellular cAMP receptors, the classic protein kinase A/cAMP-dependent protein kinase (PKA/cAPK) and the more recently discovered exchange protein directly activated by cAMP/cAMP-regulated guanine nucleotide exchange factor (EPAC/cAMP-GEF). Both PKA and EPAC are ubiquitously expressed in all tissues, and an increase in intracellular cAMP levels will lead to the activation of both PKA and EPAC. Therefore, careful dissections of the individual role and relative contribution of EPAC and PKA within the overall cAMP signaling in various model systems are critical for further elucidating the mechanism of cAMP signaling. To date no EPAC-specific antagonists and agonist, as well as isoform-specific agonists have been reported, and developing EPAC-specific pharmacological probes to determine the physiological functions that EPAC play in the overall cAMP-mediated signaling remains a major challenge within the research field. Furthermore, identified regulators of EPAC may lead to new mechanism-based therapeutic strategies specifically targeting the EPAC / cAMP-signaling components as EPAC has been implicated to play important roles in major human pathological conditions such as diabetes, heart disease, and cancer.
# This qHTS will be used to screen the Molecular Libraries Small Molecule Repository (MLSMR) as a concentration-titration series using the NCGC unique quantitative screening (qHTS) platform to find activators for EPAC1. In addition, this assay will also be used as a counterscreen for the EPAC2 qHTS. This fluorescent based assay is developed and validated for EPAC1 that measures exchange using EPAC effector Rap1 complex with BODIPY-GDP, a GDP analog with a tethered fluorophores. Activators are identified by monitoring the change in fluorescence signal as the exchanged free BODIPY-GDP has a reduced fluorescence compared to Rap1-bound BODIPY-GDP. Increase in signal (activation) is the desired outcome for the EPAC1 agonist while no activity in this assay is desired for the EPAC2 agonist counterscreen.
# [1] de Rooij, J., Zwartkruis, F. J., Verheijen, M. H., Cool, R. H., Nijman, S. M., Wittinghofer, A., and Bos, J.L. (1998) Nature 396, 474-477.
# Briefly, three uL of reagents (100 nM EPAC1, 250 nM RAP1B-BODIPY-GDP, 50 uM GDP) were dispensed into a 1536-well Greiner black solid-bottom medium binding assay plate. Controls and test compounds (23 nL) were transferred to the plate via a Kalypsys pin tool equipped with a 1536-pin array. The plates were centrifuged at 1,000 rpm for 15 seconds followed by 5 minute incubation at room temperature. The assay plates were read at 5 minute intervals for 30 minutes in the ViewLux plate reader using 480nm excitation and 540nm emission filters. The results were normalized to the […] positive control ATA and DMSO.
# Potency is read from the fitted curve at half-maximal effect.
# Sequence of Rap guanine nucleotide exchange factor 3 (Homo sapiens) (O95398 whole entry, looked up): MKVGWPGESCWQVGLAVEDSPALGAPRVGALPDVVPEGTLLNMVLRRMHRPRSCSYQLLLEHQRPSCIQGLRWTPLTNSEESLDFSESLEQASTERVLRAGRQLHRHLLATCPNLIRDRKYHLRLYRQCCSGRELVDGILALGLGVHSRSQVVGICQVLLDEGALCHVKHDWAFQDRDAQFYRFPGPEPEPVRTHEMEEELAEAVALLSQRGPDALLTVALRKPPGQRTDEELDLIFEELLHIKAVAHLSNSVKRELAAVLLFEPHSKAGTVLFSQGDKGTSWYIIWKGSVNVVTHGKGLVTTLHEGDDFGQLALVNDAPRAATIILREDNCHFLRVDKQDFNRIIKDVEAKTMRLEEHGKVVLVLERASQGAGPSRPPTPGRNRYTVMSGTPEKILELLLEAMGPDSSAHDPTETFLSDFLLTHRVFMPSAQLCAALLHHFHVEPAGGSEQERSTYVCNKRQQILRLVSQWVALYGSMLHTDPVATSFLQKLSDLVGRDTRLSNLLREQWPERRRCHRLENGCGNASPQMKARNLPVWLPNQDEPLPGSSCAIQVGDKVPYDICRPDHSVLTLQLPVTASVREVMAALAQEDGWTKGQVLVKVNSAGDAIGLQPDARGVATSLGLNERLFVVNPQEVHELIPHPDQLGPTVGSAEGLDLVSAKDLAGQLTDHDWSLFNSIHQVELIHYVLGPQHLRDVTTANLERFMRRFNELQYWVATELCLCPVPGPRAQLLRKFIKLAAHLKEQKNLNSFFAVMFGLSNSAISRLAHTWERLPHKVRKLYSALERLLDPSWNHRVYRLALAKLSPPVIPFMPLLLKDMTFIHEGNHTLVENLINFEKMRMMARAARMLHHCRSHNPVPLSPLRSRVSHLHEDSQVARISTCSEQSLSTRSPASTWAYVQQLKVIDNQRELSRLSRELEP
Structure (SMILES),"activity change, negative = inhibition",Potency
O=c1c(O)c(-c2cc(O)c(O)c(O)c2)oc2cc(O)cc(O)c12,,35.5 µM (active) and 39.8 µM (active) and inactive
CCCCCCCCCCC/C=C\C/C=C\CCCC(=O)O,-8.31% [at 15.3 µM] (inactive),
Cc1cc(=O)oc2c(O)c(O)ccc12,1.89% (inactive),
C[C@@H]1C(=O)CC2C(C)(C)CCC[C@]2(C)[C@@]1(O)CCc1ccoc1 (some centres not stated),-5.75% (inactive),
COc1ccc(C2OC3C(CO)OC(n4cnc5c(=O)[nH]c(N)nc54)C3O2)cc1 (configuration not stated),9.03% (inactive),
CC(C)c1ccc2c(c1)CC[C@@H]1[C@@](C)(CN)CCC[C@]21C,10.5% (inactive),
O=C(O)c1cc(N=Nc2ccc(O)c(C(=O)O)c2)ccc1O,5.06% (inactive),
CCCc1c(OCCCOc2ccc(OCC(=O)O)cc2)ccc(CC=O)c1O,,100 µM (active)
O=C(O)C1=CC(=C(c2ccc(O)c(C(=O)O)c2)c2ccc(O)c(C(=O)O)c2)C=CC1=O,,56.2 µM (active) and 1.58 µM (active)
CCCCCCCCCCCCC(O)C(=O)O (configuration not stated),-12.9% [at 15.3 µM] (inactive),
CC(=O)c1ccc2oc3ccccc3c(=O)c2c1,-1.3% (inactive),
CC1O[C@@H](O[C@H]2C(Oc3cc(O)c4c(=O)cc(-c5ccc(O)cc5)oc4c3)OC(CO)C(O)C2O)C(O)C(O)C1O (some centres not stated),8.06% (inactive),
NC(Cc1ccc(O)c(O)c1)C(=O)O (configuration not stated),,50.1 µM (active)
O=C(c1csnn1)N1CCC[C@@]2(CCN(c3ncccn3)C2)C1,16.4% (inactive),
C[C@H](CC[C@@H]1OC1(C)C)C1CC[C@H]2[C@@H]3CC=C4C[C@@H](O)CC[C@]4(C)[C@H]3CC[C@]12C (some centres not stated),14.3% (inactive),
Cc1nc(N=Nc2cc(S(=O)(=O)O)c3cc([N+](=O)[O-])cc(S(=O)(=O)O)c3c2)c(COP(=O)(O)O)c(C=O)c1O,26.4% [at 75.8 µM] (inactive),
CCOC(=O)/C=C/c1ccc2c(c1)S(=O)(=O)N(C1CCCC1)[C@H]2CC(=O)OCC,-27.3% (inactive),
Nc1ncnc2c1nc(Sc1ccc(Cl)cc1)n2[C@H]1OC2COP(=O)(O)O[C@@H]2C1O (some centres not stated),,0.316 µM (active)
COc1cccc(-c2nc(N3CCNCC3)c3ccccc3n2)c1,17.1% (inactive),
COc1cc(O)c2c(=O)c(O)c(-c3ccc(O)c(O)c3)oc2c1,-14.1% (inactive),
CC(=O)Oc1c2c(c3c(c1CC=C(C)C)O[C@@]14C(=CC5CC1C(C)(C)OC4(C/C=C(\C)C(=O)O)C5=O)C3=O)OC(C)(CCC=C(C)C)C=C2 (some centres not stated),,89.1 µM (active)

Structure (SMILES),"activity change, negative = inhibition",Potency
CCCCCCCCCCCCC[N+](C)(C)Cc1ccccc1,0.354% (inactive),
N#C/C(=C\c1ccc(O)c(O)c1)C(=O)Nc1ccccc1,,79.4 µM (active) and inactive
Cc1nc(N=Nc2ccc(C(=O)O)cc2)c(COP(=O)(O)O)c(C=O)c1O,-0.558% [at 75.8 µM] (inactive),
O=C(NCC1Cc2cccc(-c3cnccn3)c2O1)c1ccc2c(c1)OCCO2 (configuration not stated),-2.15% (inactive),
O=C(Nc1cc(C(=O)Nc2ccc(S(=O)(=O)O)cc2S(=O)(=O)O)cc(C(=O)Nc2ccc(S(=O)(=O)O)cc2S(=O)(=O)O)c1)Nc1cc(C(=O)Nc2ccc(S(=O)(=O)O)cc2S(=O)(=O)O)cc(C(=O)Nc2ccc(S(=O)(=O)O)cc2S(=O)(=O)O)c1,,15.8 µM (active)
COC(=O)c1c(OCCN2CCCCC2)cc(=O)n2c1CCN(Cc1cccc3nccnc13)CC2,-0.569% (inactive),
CCOc1nc2cccc(C(=O)OC(C)OC(=O)OC3CCCCC3)c2n1Cc1ccc(-c2ccccc2-c2nn[nH]n2)cc1 (configuration not stated),,89.1 µM (active)
CO[C@H]1C=CO[C@@]2(C)Oc3c(C)c(O)c4c(O)c(c(C=NN5CCN(C)CC5)c(O)c4c3C2=O)NC(=O)C(C)=CC=C[C@H](C)[C@H](O)[C@@H](C)[C@@H](O)[C@@H](C)[C@H](OC(C)=O)[C@H]1C,11% [at 39.6 µM] (inactive),
Nc1ncnc2c1nc(Br)n2[C@@H]1O[C@H]2COP(=O)(O)O[C@@H]2[C@@H]1O,,2.82 µM (active)
COc1ccc2c(c1)[C@@]1(C)CCC[C@](C)(CO)C1CC2 (some centres not stated),-3.59% (inactive),
Cn1c(=O)c(-c2ccccc2)nc2cnc(Nc3ccccc3)nc21,19.1% (inactive),
O=S(=O)(O)c1cc(I)c(O)c2ncccc12,,inactive
Fc1ccc(Nc2ccnc(-c3ccc4c(c3)OCO4)n2)cc1,-16.5% (inactive),
COc1c(O)cc2c(=O)oc3c(OC)c(O)cc4c(=O)oc1c2c34,-29.8% (inactive),
Nc1ncnc2c1nc(Br)n2C1CC(O)C(CO)O1 (configuration not stated),,inactive
CC1(C)S[C@@H]2[C@H](NC(=O)C(N)c3ccccc3)C(=O)N2[C@H]1C(=O)OC1OC(=O)c2ccccc21 (some centres not stated),8.83% [at 75.8 µM] (inactive),
Oc1ccc(Cl)cc1Sc1cc(Cl)ccc1O,-15.1% (inactive),
O=c1c(-c2ccccc2)coc2cc(O)cc(O)c12,,79.4 µM (active)
O=C(O)CCCc1ccccc1,13.7% (inactive),
O=C(NCC1CCC2(CCN(Cc3c[nH]c4ccccc34)CC2)O1)C1CCOCC1 (configuration not stated),2.25% (inactive),
O=C(Nc1ccccc1)O[C@@H]1C[C@H]2CCCC(=O)N3CC[C@@H](C1)[C@@H]23,-2.16% (inactive),
